Records with an inconclusive call do not appear. The source made the active and inactive calls. How the source made its calls: active means hit-call score of the fitted dose curve at least 0.9, where 1 is the maximum; inconclusive means response in the unintended direction; inactive means score below 0.9.
What follows are molecules tested against human Phosphodiesterase 10 (PDE10), PDE10A (gene 10846) (UniProt Q9Y233) (assay: NVS_ENZ_hPDE10: NovaScreen (NVS) Enzymatic Assay for human Phosphodiesterase 10 (PDE10) (AID 2283195)).
Sequence of human Phosphodiesterase 10 (PDE10), PDE10A (gene 10846) (Q9Y233 whole entry, looked up): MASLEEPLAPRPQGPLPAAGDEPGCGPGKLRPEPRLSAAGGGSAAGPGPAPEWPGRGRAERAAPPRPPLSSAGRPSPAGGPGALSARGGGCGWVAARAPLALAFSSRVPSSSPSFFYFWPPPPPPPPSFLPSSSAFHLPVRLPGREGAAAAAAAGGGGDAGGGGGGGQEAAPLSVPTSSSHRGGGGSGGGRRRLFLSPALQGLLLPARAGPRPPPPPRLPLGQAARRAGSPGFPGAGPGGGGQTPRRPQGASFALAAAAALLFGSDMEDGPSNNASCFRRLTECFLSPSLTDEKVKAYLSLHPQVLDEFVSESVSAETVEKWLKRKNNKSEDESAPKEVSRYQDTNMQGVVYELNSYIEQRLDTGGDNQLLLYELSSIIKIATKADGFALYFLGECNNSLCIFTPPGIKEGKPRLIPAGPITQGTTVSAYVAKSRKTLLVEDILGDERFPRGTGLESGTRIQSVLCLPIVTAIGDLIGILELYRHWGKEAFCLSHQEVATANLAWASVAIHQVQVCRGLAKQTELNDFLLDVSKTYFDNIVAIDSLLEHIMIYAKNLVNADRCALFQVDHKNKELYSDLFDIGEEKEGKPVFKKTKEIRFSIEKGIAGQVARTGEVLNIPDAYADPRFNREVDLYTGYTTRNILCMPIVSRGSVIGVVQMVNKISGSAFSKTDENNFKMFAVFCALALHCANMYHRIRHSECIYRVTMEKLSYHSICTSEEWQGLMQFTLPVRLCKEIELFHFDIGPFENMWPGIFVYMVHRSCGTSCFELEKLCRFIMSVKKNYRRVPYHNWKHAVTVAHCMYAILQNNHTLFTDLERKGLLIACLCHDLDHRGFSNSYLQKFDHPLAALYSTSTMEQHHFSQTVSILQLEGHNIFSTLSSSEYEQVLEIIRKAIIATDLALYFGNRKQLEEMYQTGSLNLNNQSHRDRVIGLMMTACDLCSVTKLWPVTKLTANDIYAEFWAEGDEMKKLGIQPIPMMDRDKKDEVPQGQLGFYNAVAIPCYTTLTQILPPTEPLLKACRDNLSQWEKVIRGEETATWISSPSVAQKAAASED
Outline: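 Recombinant human PDE10 with fluorescent substrate, 1 h, product separated by electrophoretic mobility shift. Loss of enzyme activity fitted against DMSO; initial screen 25 uM in duplicate, actives run to 50 uM maximum.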

| SMILES | outcome |
| --- | --- |
| Nc1cccc(C(F)(F)F)c1 | inactive |
| O=CN1CCCCC1 | inactive |
| Cn1c(=O)[nH]c2ncn(C)c2c1=O | inactive |
| NC(=O)NNC(N)=O | inactive |
| OCCCS | inactive |
| Cc1ccc(C2OC[C@@H]3OC(c4ccc(C)cc4)O[C@H]([C@H](O)CO)[C@@H]3O2)cc1 (some centres undefined) | inactive |
| O=C1CCCC(=O)O1 | inactive |
| CC1OC1C1CCC2(C)OC2C1 (centres undefined) | inactive |
| CCOC(=O)[C@H](C)O | inactive |
| CC(C)(C)c1n[nH]c(=O)n(N)c1=O | inactive |

What follows are molecules tested against sheep Cyclooxygenase-1 (Cox1), PTGS1 (gene 443551) (UniProt P05979) (assay: NVS_ENZ_oCOX1: NovaScreen (NVS) Enzymatic Assay for sheep Cyclooxygenase-1 (Cox1) (AID 2283239);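 further: actives reduce cyclooxygenase activity so potencies are for inhibitors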).
Sequence of sheep Cyclooxygenase-1 (Cox1), PTGS1 (gene 443551) (P05979 whole entry, looked up): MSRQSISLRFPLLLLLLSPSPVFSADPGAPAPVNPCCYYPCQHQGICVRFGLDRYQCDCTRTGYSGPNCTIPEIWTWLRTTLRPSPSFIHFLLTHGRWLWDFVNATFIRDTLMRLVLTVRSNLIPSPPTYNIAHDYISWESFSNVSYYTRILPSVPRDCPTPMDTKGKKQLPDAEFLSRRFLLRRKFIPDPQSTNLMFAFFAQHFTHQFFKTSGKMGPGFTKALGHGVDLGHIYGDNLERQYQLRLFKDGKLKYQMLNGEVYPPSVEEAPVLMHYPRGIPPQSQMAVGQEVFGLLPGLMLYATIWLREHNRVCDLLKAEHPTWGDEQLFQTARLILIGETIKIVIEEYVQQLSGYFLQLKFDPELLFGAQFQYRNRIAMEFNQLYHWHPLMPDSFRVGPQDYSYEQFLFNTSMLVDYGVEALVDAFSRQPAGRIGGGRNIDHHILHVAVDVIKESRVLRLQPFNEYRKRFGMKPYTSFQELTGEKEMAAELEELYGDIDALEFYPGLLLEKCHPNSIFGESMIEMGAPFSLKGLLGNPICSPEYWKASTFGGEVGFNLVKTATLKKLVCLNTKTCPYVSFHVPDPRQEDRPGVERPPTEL
Outline: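 Absorbance read-out of cyclooxygenase activity in a cell-free preparation from sheep seminal vesicles, taken 0.66 hour after dosing. Initial testing was in duplicate at 25 uM, and confirmatory testing was run in concentration series.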

| SMILES | outcome |
| --- | --- |
| CCO[Si](CCCN=C=O)(OCC)OCC | inactive |
| c1ccc(-c2ccccn2)nc1 | inactive |
| CC(CC=O)CCCC(C)(C)O (centres undefined) | inactive |

What follows are molecules tested against human Adenosine A2a Receptor (AdoRA2a), ADORA2A (gene 135) (UniProt P29274) (assay: NVS_GPCR_hAdoRA2a: NovaScreen (NVS) G Protein-Coupled Receptor Assay for human Adenosine A2a Receptor (AdoRA2a) (AID 2283256)).
Sequence of human Adenosine A2a Receptor (AdoRA2a), ADORA2A (gene 135) (P29274 whole entry, looked up): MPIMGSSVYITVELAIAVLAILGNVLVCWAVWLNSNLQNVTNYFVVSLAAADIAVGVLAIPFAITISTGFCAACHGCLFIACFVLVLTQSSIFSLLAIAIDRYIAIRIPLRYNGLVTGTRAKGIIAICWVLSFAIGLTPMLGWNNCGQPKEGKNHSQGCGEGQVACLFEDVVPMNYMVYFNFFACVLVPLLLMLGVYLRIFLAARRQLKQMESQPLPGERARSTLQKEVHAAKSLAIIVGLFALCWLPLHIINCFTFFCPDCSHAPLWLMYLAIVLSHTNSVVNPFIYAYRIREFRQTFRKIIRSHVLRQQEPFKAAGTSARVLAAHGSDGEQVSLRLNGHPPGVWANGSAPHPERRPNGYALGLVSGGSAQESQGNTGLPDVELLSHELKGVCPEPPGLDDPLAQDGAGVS
Outline: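 Radioligand displacement on HEK293-derived membrane protein, cell-free; filter-based scintillation counting 1.5 hours after dosing, loss of signal vs DMSO. Single-point duplicate screen at 25 uM, actives retested in concentration series.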

| SMILES | outcome |
| --- | --- |
| COCc1c(C(C)C)nc(C(C)C)c(/C=C/[C@@H](O)C[C@@H](O)CC(=O)O)c1-c1ccc(F)cc1 | inactive |
| C1=CCCC1 | inactive |
| CC(C)c1ccc(C=O)cc1 | inactive |
| O=c1c2ccccc2oc2ccccc12 | inactive |

Each molecule was assayed against D(1A) dopamine receptor (Homo sapiens) (UniProt P21728) (assay: NVS_GPCR_hDRD1: NovaScreen (NVS) G Protein-Coupled Receptor Assay for human Dopamine Receptor D1 (DRD1) (AID 2283269)).
Sequence of D(1A) dopamine receptor (Homo sapiens) (P21728 whole entry, looked up): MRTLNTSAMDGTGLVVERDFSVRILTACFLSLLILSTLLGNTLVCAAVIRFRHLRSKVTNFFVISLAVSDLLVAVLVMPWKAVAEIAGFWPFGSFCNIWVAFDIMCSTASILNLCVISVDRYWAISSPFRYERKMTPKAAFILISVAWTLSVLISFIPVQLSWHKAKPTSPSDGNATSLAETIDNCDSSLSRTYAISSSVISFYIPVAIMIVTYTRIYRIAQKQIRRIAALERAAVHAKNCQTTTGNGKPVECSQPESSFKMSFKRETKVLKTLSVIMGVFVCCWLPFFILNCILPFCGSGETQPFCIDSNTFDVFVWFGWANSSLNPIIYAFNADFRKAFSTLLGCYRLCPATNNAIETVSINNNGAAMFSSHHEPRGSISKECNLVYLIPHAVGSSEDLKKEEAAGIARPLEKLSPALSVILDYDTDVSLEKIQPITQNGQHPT
Outline: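 Extracted HEK293 DRD1 is incubated 1 h with compound and a tritiated or iodinated radioligand, then filtered and counted. Screening runs 25 uM in duplicate with on-plate positive and negative controls.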

| SMILES | outcome | AC50 |
| --- | --- | --- |
| C1=CCCC1 | inactive | – |
| C=CC(=O)OCC(Br)CBr (centres undefined) | inactive | – |
| CCCC(C)CCC(C)=O (centres undefined) | inactive | – |
| CCOc1nc(F)cc2nc(S(=O)(=O)Nc3c(Cl)cccc3C(=O)OC)nn12 | – | 25 µM (active) |

What follows are molecules tested against human Thromboxane A2 Receptor (TXA2), TBXA2R (gene 6915) (UniProt P21731) (assay: NVS_GPCR_hTXA2: NovaScreen (NVS) G Protein-Coupled Receptor Assay for human Thromboxane A2 Receptor (TXA2) (AID 2283282);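 further: actives reduce bound radioligand signal relative to DMSO baseline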).
Sequence of human Thromboxane A2 Receptor (TXA2), TBXA2R (gene 6915) (P21731 whole entry, looked up): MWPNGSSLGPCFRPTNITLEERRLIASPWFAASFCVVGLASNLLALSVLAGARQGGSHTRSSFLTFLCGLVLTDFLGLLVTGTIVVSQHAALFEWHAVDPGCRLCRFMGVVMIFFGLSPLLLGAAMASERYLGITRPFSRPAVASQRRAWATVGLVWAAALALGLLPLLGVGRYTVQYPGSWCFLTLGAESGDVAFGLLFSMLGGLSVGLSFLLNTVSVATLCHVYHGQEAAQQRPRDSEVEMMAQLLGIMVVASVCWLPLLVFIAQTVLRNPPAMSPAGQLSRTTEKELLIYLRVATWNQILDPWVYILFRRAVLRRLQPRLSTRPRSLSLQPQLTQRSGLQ
Outline: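 Human platelet-derived receptor preparation incubated with test chemical and radiolabelled ligand for 1 hour, cell-free. Bound label was separated by filtration and counted; displacement relative to DMSO controls gave activity, screened at 25 uM, then titrated.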

| SMILES | outcome | AC50 |
| --- | --- | --- |
| CCCCCCCCc1ccc(Nc2ccc(CCCCCCCC)cc2)cc1 | inactive | – |
| C=COCCCC | – | 25 µM (active) |
| Cc1ccc(C2OC[C@@H]3OC(c4ccc(C)cc4)O[C@H]([C@H](O)CO)[C@@H]3O2)cc1 (some centres undefined) | inactive | – |

— PubChem BioAssay (EPA / NIEHS)
